Measurements from PubChem BioAssay AID1159607 (Small Molecule Screening Facility, UW Madison, 2016).
The campaign covered roughly 70,000 compounds. About 400 (0.57%) were called active. The full list was thinned out, with actives kept by preference. A number with no mark means an inactive call. No stated cut-off is given here; in the data, active means FP signal below about 40; inactive means the rest.

Each molecule was assayed on RMI core complex (RMI1/RMI2) binding to FANCM MM2 peptide, human (assay: disruptors of RMI1/RMI2 association with MM2 peptide – biochemical, fluorescence polarization, human, primary screen (AID 1159607)). Settings: RMI core complex with F-MM2 peptide, at 33 µM, active compounds read low.

Structure (SMILES) | FP signal (polarization)
CSc1nc2ccc(NC(=O)c3ccc(Oc4ccc(C(=O)Nc5ccc6nc(SC)sc6c5)cc4)cc3)cc2s1 | 63
COc1ccc(CCNC(=O)c2cccc(NS(=O)(=O)c3cccc(F)c3)c2)cc1OC | 72
CCOc1ccccc1C(=O)NCC(=O)N1CCOC(c2ccccc2)C1 (stereo unspecified) | 73
COc1ccc(-c2cc(C(F)(F)F)n3nc(C(=O)Nc4cc5c(cc4[N+](=O)[O-])OCCO5)cc3n2)cc1 | 37
COC(=O)Nc1ccc2c(c1)C(=O)N(C)c1ccccc1O2 | 57
O=C1CCc2cc(S(=O)(=O)NCc3ccco3)cc3c2N1CCC3 | 54
O=C(O)CCNC(=S)Nc1ccc(F)c(Cl)c1 | 54
CCN1C(=O)Cc2cc(NC(=O)c3ccc(F)c(F)c3)ccc21 | 68
O=C(NCCN1CCN(c2ccc(F)cc2)CC1)C(=O)NC1CC1 | 62
N#CC(c1ccccc1)N1CCSCC1 (stereo unspecified) | 56
COc1ccc(NC(=O)c2c(F)cccc2F)cc1N1CCCCC1=O | 54
O=C(CC1CCCCN1S(=O)(=O)c1cccs1)Nc1ncccn1 (stereo unspecified) | 69
Cc1cccn2c(=O)c(/C=C3\SC(=S)N(C)C3=O)c(NCc3ccc4c(c3)OCO4)nc12 | 42
O=C(CSc1nnc(NC(=O)c2c(F)cccc2Cl)s1)Nc1ccc(Br)cc1 | 61
O=C(NCC1CCN(Cc2cccs2)CC1)c1ccco1 | 72
Clc1ccc(C=Nc2cccnc2)c(Cl)c1 | 63

Structure (SMILES) | FP signal (polarization)
Nc1c(C(=O)c2ccc(Cl)cc2)sc2nc(-c3cccs3)cc(C(F)(F)F)c12 | 19
Nc1c(C(=O)c2cccc(Br)c2)sc2nc3c(c(-c4cccs4)c12)CCCC3 | -15
COc1ccc(OC)c(-c2cc3ccc(O)c(CN4CCN(C)CC4)c3oc2=O)c1 | 37 (active)
COc1cc(-c2nnc(NC(=O)c3ccc([N+](=O)[O-])cc3)o2)cc(OC)c1OC | 54
O=C(Nc1ccc(Br)cc1)Nc1c[nH]c2ccccc12 | 56
OCc1cnc(SCc2ccc(Cl)c(Cl)c2)n1Cc1ccc(F)cc1 | 67
Cc1ccc2c(c1)nnc1nnc(SCC(=O)O)n12 | 2 (active)
COc1ccc(S(=O)(=O)CC(=O)Nc2cc(C)nn2-c2nc3ccccc3s2)cc1 | 78
CCCOc1ccc(S(=O)(=O)N2CCN(c3ccc(F)cc3)CC2)cc1C | 66
O=C(COc1ccc(Cl)cc1Cl)Nc1nnc(SCC(=O)Nc2nnc(-c3cccc([N+](=O)[O-])c3)s2)s1 | 16 (active)
CCc1cc(C(=O)c2ccc(OC)cc2)c(NC(=O)CN2CCN(C)CC2)s1 | 69
CCc1ccccc1NC(=O)c1csc(Nc2ccc(S(C)(=O)=O)cc2)n1 | 77
Cc1nc2c(=O)n(Cc3cccc(F)c3)nc(-c3ccco3)c2s1 | 62
Cc1nc2sc(C)c(C)n2c(=O)c1NC(=O)c1c(F)cccc1Cl | 66
COc1ccccc1CCNC(=O)Cc1csc(Nc2ccc(F)cc2)n1 | 65
